Reference: PubChem BioAssay (Tox21)
Values without a mark were called inactive. Inconclusive results are not listed. Where a call stands in place of a potency, no number is given. Active and inactive are the calls of the source. Unless noted, calls come from the whole dose curve; as a rule, active = well fitted curve in the direction sought with a large enough effect in the repeat runs; inconclusive = weak or mixed curves; inactive = no such curve, though single readings can be large; an effect the other way counts as inactive or inconclusive.

Key:
[1] = qHTS assay to identify small molecule antagonists of the estrogen related receptor (ERR) signaling pathway from Tox21 library - cell viability counter screen (AID 1224834); note: nearly all actives have a fitted effect of over 30% in size
How it was run: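 ERR cells, 2,000/well; 6 h settle at 37 C/5% CO2; pin-tool compound transfer in DMSO; 17.5 h at 37 C; CellTiter-Fluor, 30 min; fluorescence intensity.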

[2] = target: Luciferin 4-monooxygenase (Photinus pyralis) (UniProt P08659); assay: qHTS assay to identify small molecule inhibitors of firefly luciferase (AID 1224835); note: nearly all actives have a fitted effect of over 25% in size; note: potency is the fitted concentration of half-maximal effect
How it was run: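 Quantitative HTS format; KM concentrations of both substrates. Purified P. pyralis FLuc activity quantified from luminescence images.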

[3] = qHTS assay to identify small molecule agonists of the constitutive androstane receptor (CAR) signaling pathway - cell viability counter screen (AID 1224836); note: nearly all actives have a fitted effect of over 45% in size
How it was run: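 Compound titrations (15 concentrations) went onto HepG2-CYP2B6-hCAR cells 4 h after seeding, alongside PK11195 at a final 0.75 uM; a 23 h, 37 C/5% CO2 incubation preceded CellTiter-Fluor viability measurement.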

[4] = qHTS assay to identify small molecule antagonists of the constitutive androstane receptor (CAR) signaling pathway - cell viability counter screen (AID 1224837); note: nearly all actives have a fitted effect of over 45% in size
How it was run: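 Viability was measured with CellTiter-Fluor in a HepG2 line carrying stably transfected hCAR and a CYP2B6-2.2kb construct. Cells were exposed for 23 hr at 37 C to 15 compound concentrations with 50 nM CITCO as agonist.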

[5] = target: Nuclear receptor subfamily 1 group I member 3 (Homo sapiens) (UniProt Q14994); assay: qHTS assay to identify small molecule antagonists of the constitutive androstane receptor (CAR) signaling pathway (AID 1224838);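 note: HepG2 cells stably expressing hCAR with CYP2B6 luciferase reporter stimulated by CITCO; nearly all actives have a fitted effect of over 40% in size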
How it was run: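 Antagonist mode used CITCO at a final 50 nM to activate CAR in human hepatoma HepG2 cells carrying stable hCAR and a 2.2 kb CYP2B6 promoter-luciferase construct. Compounds were tested at 15 concentrations over 24 h, with luminescence as the end point.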

[6] = qHTS assay to identify small molecule antagonists of the estrogen related receptor signaling pathway with the pleiotropic PPARgamma coactivator (PGC) from Tox21 10K library - cell viability counter screen (AID 1224840; active = well fitted cell-killing curve with a large enough effect in the repeat runs, not every such curve was filed as active; note: nearly all actives have a fitted effect of over 40% in size)
How it was run: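 Multiplexed viability counter screen in the PGC/ERR cell line: cells treated with DMSO-dissolved compounds for 17.5 hours at 37 C, then viability measured as CellTiter-Fluor fluorescence.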

[7] = target: Thyrotropin receptor (Homo sapiens) (UniProt P16473); assay: qHTS assay to identify small molecule agonists of the thyroid stimulating hormone receptor (TSHR) signaling pathway (AID 1224843; calls by dose curve; note: nearly all actives have a fitted effect of over 45% in size)
How it was run: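 Using 15 concentrations per compound in triplicate, cAMP production was monitored in TSHR-HEK293 cells after 30 min compound incubation at RT; HTRF reagents followed, with fluorescence intensity recorded after 1 h.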

[8] = qHTS assay to identify small molecule agonists of H2AX (AID 1224845; active = well fitted activation curve with a large enough effect in the signal ratio in the repeat runs, not every such curve was filed as active; the % refers to the signal ratio)
How it was run: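 Wild-type CHO-K1 cells plated overnight, then exposed 3 hr at 37C to compounds at 15 concentrations (0.76% DMSO). Lysed, then HTRF anti-pH2AX(S139)-cryptate/anti-H2AX-d2 detection after 24 hr at room temperature; emissions 665 and 620 nm.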

[9] = qHTS assay to identify small molecule agonists of the hypoxia (HIF-1) signaling pathway (AID 1224846; active = well fitted activation curve with a large enough effect in the signal ratio in the repeat runs, not every such curve was filed as active; the % refers to the signal ratio)
How it was run: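 Compounds from the Tox21 10K library, dissolved in DMSO, are tested for induction of a hypoxia response element–controlled beta-lactamase reporter in ME-180 cells. Exposure lasts 17 hrs at 37C after a 5 hr settling period, followed by CCF4-AM FRET substrate.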

[10] = qHTS RealTime-Glo MT Cell Viability Assay in HepG2 cells - 24 hour (AID 1224867); note: nearly all actives have a fitted effect of over 50% in size
How it was run: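 qHTS, HepG2, 600 cells/well, RealTime-Glo (NanoLuc + prosubstrate) added with cells; 5 h preincubation; DMSO compound addition; 37 C; luminescence at 0/8/16/24/32/40 h.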

[11] = qHTS RealTime-Glo MT Cell Viability Assay in HEK293 cells - 32 hour (AID 1224868); note: top concentration of the series differs between compounds; nearly all actives have a fitted effect of over 50% in size
How it was run: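 Assay medium contained NanoLuc luciferase plus cell-permeant prosubstrate, added with HEK293 cells at 600 cells/well. After 5 h at 37 C/5% CO2 compounds were added; plates stayed at 37 C for 40 h with serial luminescence reads.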

[12] = A CellTox Green Cytotoxicity Assay to monitor cytotoxicity in HEK293 cells - 0 hour (AID 1224869); note: nearly all actives have a fitted effect of over 50% in size
How it was run: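 Cells (HEK293, 600/well) and dye reagent are dispensed together. After 5 h at 37 C, 23 nL compound is pinned in. Plates stay at 37 C for 40 h with fluorescence read at 0h, 8h, 16h, 24h, 32h and 40h.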

[13] = qHTS assay to identify small molecule antagonists of the estrogen related receptor signaling pathway with the pleiotropic PPARgamma coactivator (PGC) from Tox21 10K library (AID 1224841; call rule not given here; note: actives are mostly falling curves and most rising ones were filed inactive; nearly all actives have a fitted effect of over 50% in size)
How it was run: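 Steps: plate 2,000 PGC/ERR cells per well; incubate 6 h at 37 C with 5% CO2; transfer compounds from DMSO stocks by pin tool; incubate 18 h at 37 C; add One-Glo; measure luminescence 30 min later.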

[14] = qHTS assay to identify small molecule agonists of the estrogen related receptor signaling pathway with the pleiotropic PPARgamma coactivator (PGC) from Tox21 10K library (AID 1224842); note: nearly all actives have a fitted effect of over 15% in size
How it was run: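 PGC/ERR reporter cells (NTP line) were seeded 2,000 per well, rested 6 h at 37 C/5% CO2, then pin-dosed with compounds in DMSO for 18 h at 37 C; luciferase read by One-Glo luminescence after 30 min at room temperature.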

[15] = qHTS assay to identify small molecule agonists of the hypoxia (HIF-1) signaling pathway - cell viability counter screen (AID 1224844; calls by dose curve; note: nearly all actives have a fitted effect of over 50% in size)
How it was run: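 Cytotoxicity was measured in parallel with the HRE-driven beta-lactamase readout: after 17 hrs of compound exposure at 37C, HRE-bla ME-180 cells received CellTiter-Glo and luminescence was recorded 30 min later.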

[16] = qHTS assay to identify small molecule agonists of H2AX - cell viability counter screen (AID 1224847; calls by dose curve; note: top concentration of the series differs between compounds; nearly all actives have a fitted effect of over 30% in size)
How it was run: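 Read-out: CellTiter-Glo luminescence, 30 min RT. Cells: wild-type CHO-K1, 1000/well, 10% FBS, plated overnight at 37C. Treatment: 15 concentrations, 3 hr, 37C, 0.76% DMSO.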

[17] = qHTS assay to identify small molecule antagonists of the estrogen related receptor (ERR) signaling pathway from Tox21 library (AID 1224848); note: nearly all actives have a fitted effect of over 50% in size
How it was run: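 Tox21 10K compounds in DMSO tested for ERR pathway antagonism in NTP's ERR cell line; 18 h, 37 C exposure; ONE-Glo luminescence.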

[18] = qHTS assay to identify small molecule agonists of the estrogen related receptor (ERR) signaling pathway from Tox21 library (AID 1224849; calls by dose curve; note: nearly all actives have a fitted effect of over 15% in size); details: ERR reporter cell line, ONE-Glo luciferase, 18 h; at 92.4 µM (top of the series) unless noted
How it was run: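 Cells carrying the ERR reporter were plated and allowed to settle for 6 h, exposed to library compounds for 18 h at 37 C, then lysed with ONE-Glo and luminescence measured.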

Chain of Thyrotropin receptor (Homo sapiens) (P16473 whole entry, looked up): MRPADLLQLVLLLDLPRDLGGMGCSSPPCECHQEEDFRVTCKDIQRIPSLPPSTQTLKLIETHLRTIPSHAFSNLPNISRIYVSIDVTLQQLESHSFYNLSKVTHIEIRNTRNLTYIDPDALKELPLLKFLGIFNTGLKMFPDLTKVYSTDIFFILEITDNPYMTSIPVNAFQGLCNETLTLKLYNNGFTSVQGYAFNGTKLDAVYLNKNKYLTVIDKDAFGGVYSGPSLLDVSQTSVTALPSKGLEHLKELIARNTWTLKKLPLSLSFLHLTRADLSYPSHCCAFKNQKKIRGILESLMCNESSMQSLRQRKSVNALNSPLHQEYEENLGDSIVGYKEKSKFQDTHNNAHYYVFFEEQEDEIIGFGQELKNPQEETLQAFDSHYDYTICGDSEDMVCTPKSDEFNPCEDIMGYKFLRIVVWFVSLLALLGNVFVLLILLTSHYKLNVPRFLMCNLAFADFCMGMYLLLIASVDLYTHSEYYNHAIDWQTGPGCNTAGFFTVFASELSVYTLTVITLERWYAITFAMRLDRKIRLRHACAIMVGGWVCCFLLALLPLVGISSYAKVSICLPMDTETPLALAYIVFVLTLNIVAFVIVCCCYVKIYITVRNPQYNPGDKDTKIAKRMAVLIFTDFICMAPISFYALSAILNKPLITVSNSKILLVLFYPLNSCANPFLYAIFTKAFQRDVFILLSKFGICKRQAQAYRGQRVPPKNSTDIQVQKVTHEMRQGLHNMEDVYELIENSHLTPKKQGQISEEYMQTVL
Chain of Luciferin 4-monooxygenase (Photinus pyralis) (P08659 whole entry, looked up): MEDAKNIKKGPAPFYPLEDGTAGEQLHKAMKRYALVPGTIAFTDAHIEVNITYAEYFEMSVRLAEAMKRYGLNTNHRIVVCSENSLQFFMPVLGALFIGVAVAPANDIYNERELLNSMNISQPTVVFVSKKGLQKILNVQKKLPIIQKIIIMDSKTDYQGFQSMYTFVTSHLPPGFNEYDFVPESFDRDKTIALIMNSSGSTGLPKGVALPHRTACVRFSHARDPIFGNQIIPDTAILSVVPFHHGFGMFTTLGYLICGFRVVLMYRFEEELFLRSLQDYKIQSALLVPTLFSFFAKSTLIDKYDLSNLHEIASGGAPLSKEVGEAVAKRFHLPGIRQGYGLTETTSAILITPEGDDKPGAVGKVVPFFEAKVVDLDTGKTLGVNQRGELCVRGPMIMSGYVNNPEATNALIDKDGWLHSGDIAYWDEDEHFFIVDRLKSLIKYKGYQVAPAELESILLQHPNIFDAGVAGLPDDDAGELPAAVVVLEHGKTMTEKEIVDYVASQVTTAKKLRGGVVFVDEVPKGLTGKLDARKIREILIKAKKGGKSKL
Chain of Nuclear receptor subfamily 1 group I member 3 (Homo sapiens) (Q14994 whole entry, looked up): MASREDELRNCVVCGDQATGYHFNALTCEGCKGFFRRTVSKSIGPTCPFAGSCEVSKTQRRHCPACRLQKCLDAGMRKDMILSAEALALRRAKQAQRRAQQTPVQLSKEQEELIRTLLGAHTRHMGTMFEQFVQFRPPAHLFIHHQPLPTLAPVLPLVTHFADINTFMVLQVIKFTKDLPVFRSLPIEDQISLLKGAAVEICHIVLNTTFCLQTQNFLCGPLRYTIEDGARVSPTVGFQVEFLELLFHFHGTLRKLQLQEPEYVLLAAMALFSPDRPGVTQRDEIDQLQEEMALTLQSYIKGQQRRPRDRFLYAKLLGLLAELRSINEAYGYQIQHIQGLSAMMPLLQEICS

SMILES	Potency [1]	Potency [2]	Potency [3]	Potency [4]	Potency [5]	Potency [6]	Potency [7]	Potency [8]	outcome [9]	outcome [10]	Potency [11]	Potency [12]	Potency [13]	Potency [14]	Potency [15]	Potency [16]	Potency [17]	activity change, positive = activation [18]
O=P(c1ccccc1)(c1ccccc1)c1ccccc1	inactive	inactive	inactive	inactive	inactive	inactive	inactive	inactive	inactive	inactive	inactive	inactive						
Cc1cc(SC2=C(O)C[C@@](CCc3ccc(N)cc3)(C(C)C)OC2=O)c(C(C)(C)C)cc1CO	inactive	inactive	inactive	inactive		inactive	inactive	inactive	inactive	inactive	inactive	inactive	inactive	inactive	inactive	inactive	inactive	-7.37%
C/C(=C\C(C)CC(C)CC(C)C)C1CC(=O)OC1=O (stereo not drawn)	inactive	89.4 µM (active)	inactive	inactive		inactive	inactive	inactive	inactive	inactive	inactive	inactive			inactive	inactive		
CCc1ccc2c(c1)C(=O)c1ccccc1C2=O	inactive	5.03 µM (active)	inactive	inactive	inactive	inactive	inactive	inactive		inactive	inactive	inactive			inactive			
CCC1=C(C)CN(C(=O)NCCc2ccc(S(=O)(=O)NC(=O)NC3CCC(C)CC3)cc2)C1=O (stereo not drawn)	inactive	inactive	inactive	inactive		inactive	inactive	inactive		inactive	inactive	inactive	inactive	inactive	inactive	inactive	inactive	-15.8% [at 42.5 µM]
CC(O)CN (stereo not drawn)	inactive	inactive	inactive	inactive		inactive	inactive	inactive	inactive	inactive	inactive	inactive	inactive	inactive	inactive	inactive	inactive	0.61%
O=c1c2ccccc2oc2ccccc12	inactive	20 µM (active)	inactive	inactive	inactive	inactive		inactive	inactive	inactive	inactive					inactive		
CCCCCCCCCCCCSCCOCCO	inactive	inactive	inactive	inactive		inactive	inactive	inactive	inactive	inactive	inactive		inactive	inactive	inactive	inactive	inactive	-7.91% [at 42.5 µM]
N#C[C@@H]1CC(F)(F)CN1C(=O)CNC1CC2CCC(C1)N2c1ncccn1 (stereo partly drawn)	inactive	inactive	inactive	inactive		inactive	inactive	inactive	inactive	inactive			inactive	inactive	inactive	inactive	inactive	-3.52%
CC(=O)OCC(=O)[C@@]1(O)CC[C@H]2[C@@H]3CCC4=CC(=O)C=C[C@]4(C)[C@@]3(F)[C@@H](O)C[C@@]21C	inactive	inactive	inactive	inactive		inactive	inactive	inactive	inactive	inactive	inactive	inactive			inactive	inactive		
COc1cccc([C@H](O)C2CCN(CCc3ccc(F)cc3)CC2)c1OC	inactive	inactive	inactive	inactive		inactive	inactive	inactive	inactive	inactive		inactive			inactive	inactive		
CCC(C)CCCC(C)(C)O (stereo not drawn)	inactive	inactive	inactive	inactive		inactive	inactive	inactive		inactive		inactive			inactive	inactive		
C=CC(C)CCC=C(C)C (stereo not drawn)	inactive	inactive	inactive	inactive		inactive	inactive	inactive	inactive	inactive	inactive	inactive			inactive	inactive		
